Screening data from PubChem BioAssay.
JMJD2A Tudor inh: JMJD2A Tudor domain (human) inhibition | AlphaScreen JMJD2A-Tudor / H3K4me3 peptide binding | 4.4% of 390,000 active | Potency, µM (doses to about 114 µM), most hits filed as inhibitors | AID 504339; note: nearly all actives have a fitted effect of over 50% in size
HP1b binding inh: inhibitors of HP1-beta chromodomain binding to methylated histone tails. P83916. AlphaScreen HP1-beta / biotin-H3K9me3 peptide binding. Potency, µM (doses to about 114 µM), actives largely listed as inhibitors. 0.56% of 390,000 active. AID 540317; note: nearly all actives have a fitted effect of over 70% in size
Target sequence (P83916 whole entry, looked up): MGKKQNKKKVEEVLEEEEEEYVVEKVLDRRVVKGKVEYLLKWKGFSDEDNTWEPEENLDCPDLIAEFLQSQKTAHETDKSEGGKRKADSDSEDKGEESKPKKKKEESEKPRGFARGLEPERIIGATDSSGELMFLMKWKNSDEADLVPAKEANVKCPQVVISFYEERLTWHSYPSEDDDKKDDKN
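AlphaScreen: HP1-beta (50 nM) preformed 30 min with biotin-H3(1-18)K9me3 peptide (50 nM) in PBS pH 7.4, 0.01% Tween-20. Compound added for 30 min at RT, then streptavidin donor/nickel chelate acceptor beads (10 ug/mL) for 30 min.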
PLK1 PBD block: PLK1 (human) polo-box domain binding inhibition; Plk1 PBD binding of FITC phosphopeptide, fluorescence polarization; Potency, µM, usual class: inhibitors; 2.8% of 360,000 active; note: series mostly up to about 57 µM; nearly all actives have a fitted effect of over 65% in size
Target sequence (P53350 whole entry, looked up, the tested form may be a part): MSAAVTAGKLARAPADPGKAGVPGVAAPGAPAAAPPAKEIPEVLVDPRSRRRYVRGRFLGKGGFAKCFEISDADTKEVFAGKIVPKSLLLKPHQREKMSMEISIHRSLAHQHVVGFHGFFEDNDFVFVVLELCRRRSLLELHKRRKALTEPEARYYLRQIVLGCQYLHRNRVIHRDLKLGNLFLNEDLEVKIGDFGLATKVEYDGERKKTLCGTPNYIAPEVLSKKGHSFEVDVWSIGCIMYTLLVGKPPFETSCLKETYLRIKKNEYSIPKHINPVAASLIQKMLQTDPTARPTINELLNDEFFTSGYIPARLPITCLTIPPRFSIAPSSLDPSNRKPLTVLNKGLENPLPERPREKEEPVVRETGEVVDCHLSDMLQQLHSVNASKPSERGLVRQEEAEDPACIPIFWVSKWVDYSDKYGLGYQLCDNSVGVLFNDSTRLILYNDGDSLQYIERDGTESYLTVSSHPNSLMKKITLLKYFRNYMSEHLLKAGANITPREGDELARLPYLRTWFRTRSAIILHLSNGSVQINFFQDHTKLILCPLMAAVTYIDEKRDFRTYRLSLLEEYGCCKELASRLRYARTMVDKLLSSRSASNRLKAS
Sfp inh: inhibitors of Bacillus subtilis Sfp phosphopantetheinyl transferase; Potency, µM, hits mostly inhibitors; Biochemical Sfp PPTase activity, qHTS; AID 1490; 3.5% of 310,000 active; Q9F4F7;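 note: the enzyme is Sfp with the accession as filed and its product quenches rhodamine fluorescence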
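Compounds were incubated with enzyme (final 15 nM) for 15 min at room temperature before substrate addition started the reaction. Fluorescence at 525 nm excitation, 598 nm emission was recorded immediately and after 30 minutes.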
G9a inh: inhibitors of human histone lysine methyltransferase G9a. Q96KQ7. G9a H3K9 monomethylation, AlphaScreen, 2 h. Potency, µM (highest dose often 102 µM), usual class: inhibitors. 8.8% of 350,000 active. AID 504332; note: nearly all actives have a fitted effect of over 75% in size
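Compounds were preincubated with 20 nM G9a for 15 min, after which biotinylated H3K9 peptide (500 nM) and SAM (20 uM) started a 2 h room-temperature reaction. Monomethylated product was quantified by antibody-based AlphaScreen chemiluminescence.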
BAZ2B inh: inhibitors of human BAZ2B bromodomain; Potency, µM (series often up to 114 µM), hits mostly inhibitors; 4.4% of 360,000 active; Q9UIF8; AlphaScreen BAZ2B-H3K14Ac peptide displacement; note: nearly all actives have a fitted effect of over 60% in size
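In this displacement format the biotinylated H3(5-23) peptide acetylated at Lys14 serves as ligand at 50 nM, with BAZ2B at 50 nM in PBS pH 7.4 containing 0.01% Tween-20. Donor and acceptor beads are 10 ug/mL final.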
Each line names hits and unclear results; the compound was inactive in the other large screens; ! = not confirmed by another sample. Rows were chosen to be rich in hits. Some 12% of all compounds tested hit in one or more screens of this group. Calls come from the whole dose curve; as a rule, active = well fitted curve in the direction sought with a large enough effect; inconclusive = small, poorly fitted or top-dose-only effect, or another doubt; inactive = no such curve, though single readings can be large; an effect the other way counts as inactive or inconclusive.

Cc1ccc(-c2nn3c(-c4ccco4)nnc3c3ccccc23)cc1S(=O)(=O)NCC1CCCO1 (stereo unspecified)	Sfp inh 50µM, G9a inh 20µM
CCCCNC(=S)NCc1ccc2[nH]c3c(c2c1)CCCC3	JMJD2A Tudor inh 40µM, HP1b binding inh inconclusive, G9a inh inconclusive (no result: BAZ2B inh)
Cc1ccc(C)c(Cn2c3ccccc3c3cnn(CC(=O)NC4CCCCCC4)c(=O)c32)c1	none (no result: PLK1 PBD block, Sfp inh)
COc1ccc(NC(=O)CCCCCn2nnc3ccccc3c2=O)cc1OC	none
Oc1ccccc1C1=Nc2nc3ccccc3n2C(c2ccccc2)C1 (stereo unspecified)	JMJD2A Tudor inh inconclusive, G9a inh 13µM, BAZ2B inh inconclusive
COC(=O)CN1C(=O)[C@@H]2[C@H](C1=O)[C@@H]1CC(C(=O)OC)=C[C@@H](C(=O)OC)C3C1=C(C(=O)[C@]3(C)NC(=O)c1ccccc1)[C@@H]2C (stereo partly specified)	none (no result: PLK1 PBD block, G9a inh, BAZ2B inh)
O=C(Nc1cccc(Cl)c1)Nn1cnnc1	none
Cc1ccc(C(=O)NC(=S)Nc2ccc(N3CCOCC3)cc2)cc1C	JMJD2A Tudor inh 50.1µM, HP1b binding inh inconclusive, PLK1 PBD block inconclusive, G9a inh inconclusive, BAZ2B inh 20µM
CCCN1CCc2c(sc(NC(=O)CCS(=O)(=O)c3ccccc3)c2C(N)=O)C1	G9a inh inconclusive
COc1ccc(C)cc1NC(=O)CN1CCN(C/C=C/c2ccccc2)CC1	JMJD2A Tudor inh inconclusive, Sfp inh 89.1µM, G9a inh inconclusive
O=C(CS(=O)(=O)c1cccc2nsnc12)Nc1ccc(F)cc1	none (no result: PLK1 PBD block, Sfp inh)
Cc1cccc(NS(=O)(=O)c2ccc(Cl)c(C(=O)Nc3ccccc3C)c2)c1	none (no result: PLK1 PBD block, Sfp inh)
CCOC(=O)N1CCN(CCc2ccccc2)CC1	none
Cc1cccc(-c2nc(SCC(=O)N(C)c3ccccc3)c3c(=O)n(C)c(=O)n(C)c3n2)c1	none (no result: PLK1 PBD block, Sfp inh)
CCc1nc2ccc(C(=O)Nc3cccc(OCC(=O)N(C)C)c3)cn2c1N(CC)CCOC	none (no result: JMJD2A Tudor inh, HP1b binding inh, Sfp inh, G9a inh, BAZ2B inh)
CN1CCN(C2=C(NS(=O)(=O)c3ccccc3)C(=O)c3ccccc3C2=O)CC1	G9a inh 28.2µM, BAZ2B inh inconclusive
COc1cccc(CNC(=O)Nc2cccs2)c1	Sfp inh 45µM, G9a inh 45µM
Cc1ccc(C2NC(=O)c3c(sc4c3CCN(C)C4)N2)o1 (stereo unspecified)	Sfp inh inconclusive
CCn1c(SCC(=O)Nc2ccccc2C(=O)OC)nnc1-c1ccc(N)cc1	G9a inh 45µM
CCOc1ccccc1-n1nnnc1SCC(=O)O	PLK1 PBD block inconclusive, BAZ2B inh inconclusive
N#CC1=C(N)S[C@@H](C(=O)c2ccc(F)cc2)[C@@H]1c1cccs1	JMJD2A Tudor inh inconclusive, Sfp inh inconclusive, G9a inh 10µM, BAZ2B inh inconclusive
Cc1nnnn1/C(=C\c1ccccc1)C(=O)OCC(=O)NC1CCCCC1	G9a inh 50µM (no result: Sfp inh)
CCn1c(C)cc2c(c1=O)C(c1ccc3c(c1)OCO3)C(C#N)=C(N)O2 (stereo unspecified)	none
Cn1c(=O)c([N+](=O)[O-])c(NCCCn2ccnc2)c2ccccc21	none (no result: G9a inh)
C=CCNc1ncnc2c1ncn2[C@H]1CN(Cc2ccc(-c3ccccc3)cc2)C[C@@H](CO)O1	none (no result: JMJD2A Tudor inh, HP1b binding inh, Sfp inh, G9a inh, BAZ2B inh)
CC(=O)N(C1=C(Cl)C(=O)c2ccccc2C1=O)C1CCCCC1	JMJD2A Tudor inh 1.6µM, HP1b binding inh 7.9µM, PLK1 PBD block 3.8µM, Sfp inh 0.79µM, BAZ2B inh 22µM (no result: G9a inh)
O=C(CSc1nncs1)Nc1ccc2[nH]c(=O)[nH]c2c1	G9a inh 11.2µM (no result: Sfp inh)
Cc1ccc(S(=O)(=O)N2CCN(c3nc(-c4ccc(CN5CCOCC5)s4)nc4ccccc34)CC2)cc1	none (no result: PLK1 PBD block, Sfp inh, G9a inh, BAZ2B inh)
O=C(O)c1cc(N2CCCC2)ccn1	JMJD2A Tudor inh 3.2µM (no result: Sfp inh, G9a inh, BAZ2B inh)
CN1C(=O)C(CC(=O)NC2CCCCC2)SC1=Nc1ccccc1 (stereo unspecified)	JMJD2A Tudor inh inconclusive, PLK1 PBD block 30µM, Sfp inh inconclusive
COc1ccccc1-c1sc2cc3c(cc2c1C#CC1(O)CCCCC1)OCO3	BAZ2B inh 79µM (no result: Sfp inh)
CCc1ccc(-n2nnc(-c3nc(-c4cccs4)no3)c2N)cc1	none (no result: PLK1 PBD block, Sfp inh)
COc1ccc(C(=O)NNC2=NCCCCC2)cc1	G9a inh 32µM
O=C(CCCN1C(=O)/C(=C\c2ccccc2)SC1=S)N1CCOCC1	JMJD2A Tudor inh inconclusive, HP1b binding inh inconclusive (no result: Sfp inh, G9a inh, BAZ2B inh)
C[C@H]1CN([C@@H](C)CO)C(=O)CCCn2cc(nn2)CO[C@@H]1CN(C)C(=O)Nc1ccc(N2CCCCC2)cc1	none (no result: JMJD2A Tudor inh, HP1b binding inh, Sfp inh, G9a inh, BAZ2B inh)
CN(CC(=O)Nc1ccc(Cl)cc1)C1CCCCC1	none
CCN1CCN(C(c2cccc(OC)c2)c2c(O)cc(C)n(Cc3ccco3)c2=O)CC1 (stereo unspecified)	G9a inh inconclusive (no result: PLK1 PBD block, Sfp inh)
CCc1ccccc1NC(=O)Nc1cccs1	Sfp inh 50.1µM, G9a inh 50.1µM
COc1ccc2nc(-c3ccc(N(C)C)cc3)sc2c1	none (no result: HP1b binding inh, PLK1 PBD block, G9a inh, BAZ2B inh)
O=c1cc(NS(=O)(=O)c2ccccc2)nc(SCc2ccc(Cl)cc2)[nH]1	BAZ2B inh 79.4µM
CS(=O)(=O)O/N=C1\CCCCC1c1ccc([N+](=O)[O-])cc1[N+](=O)[O-] (stereo unspecified)	G9a inh 40µM
O=C1C2C3C=CC(C3)C2C(=O)N1CNc1ccc(O)cc1 (stereo unspecified)	Sfp inh 56.2µM, G9a inh 2.24µM, BAZ2B inh 44.7µM (no result: JMJD2A Tudor inh, HP1b binding inh, PLK1 PBD block)
Cn1c(=O)[nH]c(=O)c2[nH]c(N(Cc3ccccc3)Cc3ccccc3)nc21	JMJD2A Tudor inh inconclusive, Sfp inh 89µM, G9a inh 50µM, BAZ2B inh inconclusive
CCOC(=O)Cc1csc(NC(=O)c2ccco2)n1	JMJD2A Tudor inh 79µM
COc1ccccc1Nc1nc(N)nc(CCl)n1	none (no result: G9a inh)
CC(=O)c1ccc(NC(=O)c2ccc3c(c2)N(Cc2cccc(Cl)c2)C(=O)c2ccccc2S3(=O)=O)cc1	none (no result: PLK1 PBD block, Sfp inh)
COC(=O)C1=C(C)N(Cc2ccccc2)C(=NCC2CC2)N[C@H]1c1ccccc1	JMJD2A Tudor inh inconclusive
